# Source: PubChem BioAssay AID2284171 (EPA ToxCast)
# Records with an inconclusive call do not appear. The source made the active and inactive calls. Rule for the calls: active = hit-call score of the fitted dose curve at least 0.9, where 1 is the maximum; inconclusive = response in the unintended direction; inactive = score below 0.9.
# Assay: ERF_FR_GPCR_rPY2: Eurofins (ERF) G Protein-Coupled Receptor (GPCR) Radioligand Binding LeadHunter Assay for rat P2Y Receptor (Non-Selective) Agonism
# Method: ERF_FR_GPCR_rPY2 is a biochemical, single-readout assay that uses extracted gene-proteins in a cell-free assay. Measurements were taken 1 hour after chemical dosing in a 96-well plate. See Non-Selective Rat P2Y GPCR Binding (Agonist Radioligand) Assay, Cerep.ERF_FR_GPCR_rPY2 is an assay component calculated from the ERF_FR_GPCR_rPY2 assay. It is designed to measure radioligand binding using a type of binding reporter as detected by scintillation counting with radiometry technology.Data from the assay component ERF_FR_GPCR_rPY2 was analyzed at the assay endpoint, ERF_FR_GPCR_rPY2, in the positive analysis fitting direction relative to DMSO as the negative control and baseline of activity. Using a type of binding reporter, gain-of-signal activity can be used to understand changes in binding as they relate to gene P2RY1. To generalize the intended target to other relatable targets, this assay endpoint is annotated to the gpcr intended target family, where the subfamily is P2Y.
# Rat cells are incubated for 60 minutes at room temprature with [35S]dATPalpha S (10 nM) ligand and Datpalphas as control inhibitor. Test Sample Requirements: Minimum for 1) Screen: 60 ul of 10 mM stock -OR- 1 mg (pre-weighed) for 10 uM final testing. 2) Dose Response: 90 ul of 10 mM stock -OR- 1 mg (pre-weighed) for a top concentration at 10 uM.
row,Structure (SMILES),AC50
1,O=C(/C=C/c1ccc(O)cc1)CC(=O)/C=C/c1ccc(O)cc1,937 nM (active)
